# Assay outcomes as filed in PubChem.
# D3 antag = D3 dopamine receptor (human) antagonism | P35462 | D3R cells, DiscoveRx beta-arrestin luminescence, antagonist mode; hits give low values | max response, negative = inhibition, % | 360,000 compounds, 2.5% hits | AID 652054; in the data active = max response below about -50%; inconclusive = no clear call, values can overlap the other calls; note: % is set by controls: 0 for no effect and ±100 for the full control effect
#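 Cells plated overnight at 1500 cells/well, then exposed to library compounds with dopamine controls for 90 minutes at 37 degrees C. DiscoveRx reagent added for 30–60 minutes at room temperature; luminescence read, quantitative HTS format.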
# GLP1R ag = GLP-1 receptor (human) agonism; Potency, µM (highest dose often 45.6 µM), for the others: at the highest dose activation, hits mostly activators; HEK293 GLP-1R CRE-luciferase, luminescence, 4-6 h; cells express a hypersensitive GLP-1R form; AID 624172; 380,000 compounds, 0.007% hits; P43220; note: potency is the fitted concentration of half-maximal effect; % of control where 0% means no effect
# Target sequence (P43220 whole entry, looked up): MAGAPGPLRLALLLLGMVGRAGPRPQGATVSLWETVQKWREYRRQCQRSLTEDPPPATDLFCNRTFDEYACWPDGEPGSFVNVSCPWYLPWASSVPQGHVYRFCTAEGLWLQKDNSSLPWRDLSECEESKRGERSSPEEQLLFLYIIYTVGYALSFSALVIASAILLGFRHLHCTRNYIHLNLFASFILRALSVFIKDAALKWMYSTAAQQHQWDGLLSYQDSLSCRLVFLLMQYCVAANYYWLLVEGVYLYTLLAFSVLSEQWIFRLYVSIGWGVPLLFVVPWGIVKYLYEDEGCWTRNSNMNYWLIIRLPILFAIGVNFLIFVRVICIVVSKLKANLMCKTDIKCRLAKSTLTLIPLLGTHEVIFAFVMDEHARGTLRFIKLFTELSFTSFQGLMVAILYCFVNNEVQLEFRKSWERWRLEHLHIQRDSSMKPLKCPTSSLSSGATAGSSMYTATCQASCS
# ClpP mod = qHTS Assay for Activators of ClpP; Potency, µM (series often up to 57.5 µM), without a hit: at the highest dose activity change, negative = active; 340,000 compounds, 1.9% hits; purified B. subtilis ClpP, FRET peptide cleavage, 20 min; ATP-dependent Clp protease proteolytic subunit (Bacillus subtilis (strain 168)), P80244; active = well fitted falling curve with a large enough effect; inconclusive = small, poorly fitted or top-dose-only effect; inactive = no such curve, though single readings can be large or run the other way; note: potency is the fitted concentration of half-maximal effect; the source files actives as falling curves though it sought activators and does not explain the sign; nearly all actives have a fitted effect of over 65% in size
# Target sequence (P80244 whole entry, looked up): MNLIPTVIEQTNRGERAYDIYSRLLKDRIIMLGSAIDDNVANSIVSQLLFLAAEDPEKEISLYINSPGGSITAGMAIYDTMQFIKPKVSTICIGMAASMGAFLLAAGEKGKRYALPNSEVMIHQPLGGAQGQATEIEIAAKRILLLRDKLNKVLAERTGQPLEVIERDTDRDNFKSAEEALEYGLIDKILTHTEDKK
#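 FRET quenching reversal measured ClpP activation: 10 microg/mL B. subtilis ClpP at pH 8 with the FRET-FV decapeptide, read at 430 nm after 320 nm excitation. The 20-min minus 0-min signal was scaled between DMSO/no-enzyme wells and ADEP (5.8 microM final).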
# GLP1R cytotox = cytotoxicity counter-screen for GLP-1 receptor inverse agonists; HEK293 cAMP-luciferase reporter cells, luminescence, 24 h; Potency, µM (series often up to 38.3 µM), for inactives: at the highest dose activity change, negative = inhibition, hits mostly inhibitors; 410,000 compounds, 0.13% hits; AID 624418;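 note: loss of luciferase light is scored as toxicity; potency is the fitted concentration of half-maximal effect; % is set by controls: 0 for no effect and ±100 for the full control effect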
#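 Cells in DMEM/10% Nu serum/1% pen-strep, 1536-well format. Pre-incubated 12 h, dosed with 23 nL compound, incubated a further 24 h. Luciferase detection, 12 min at room temp, luminescence.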
# DRD3 agonist = agonists of human D3 dopamine receptor; P35462; D3R DiscoveRx beta-arrestin cells, luminescence, 90 min; max activation, %; 410,000 compounds, 0.58% hits; in the data active = max activation above about 30%; note: 0% is about no effect
#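 Agonist-mode cell screen: cells plated at 1500/well and incubated overnight at 37 °C, then exposed to library compounds for 90 min at 37 °C. Detection reagent was added for 30–60 min at room temperature, and luminescence was read.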
# GLP1R inv ag = acts as inverse agonist at human GLP-1 receptor. HEK293 GLP-1R CRE-luciferase, luminescence, 24 h; GLP-1R form is constitutively active. AID 624417. P43220. 410,000 compounds, 1.6% hits. Potency, µM (top dose mostly 38.3 µM), for inactives: at the top dose activity change, negative = inhibition, actives largely listed as inhibitors; note: potency is the fitted concentration of half-maximal effect; % is set by controls: 0 for no effect and ±100 for the full control effect; nearly all actives have a fitted effect of over 55% in size
#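 Seeding at 200 cells/uL, 12 h culture, 24 hr compound treatment, then luciferase reagent and a luminescence read; cells are HEK293 stably expressing a constitutively active GLP-1R plus cAMP-responsive luciferase.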
# The depositor's hits bear a star; u = inconclusive; x = no result given; [ ] = another dose, or the depositor's remark. The list is not random: actives were taken first. Their share in the collection is about 5.7%. Unless noted, calls come from the whole dose curve; as a rule, active = well fitted curve in the direction sought with a large enough effect; inconclusive = small, poorly fitted or top-dose-only effect, or another doubt; inactive = no such curve, though single readings can be large; an effect the other way counts as inactive or inconclusive.
SMILES,D3 antag,GLP1R ag,ClpP mod,GLP1R cytotox,DRD3 agonist,GLP1R inv ag
COc1ccc(-c2cc(C#N)nc(N3CCN(C)CC3)n2)cc1,u,7%,x,-4%,-24,u
COc1ccccc1-c1cnc(C(O)c2ccc(C)cc2C)[nH]1 (stereo not drawn),-21,14%,-11%,-1%,-4,1%
C/C=C(\C)CN1CCN(c2ccccc2)CC1,-71*,4%,-2%,3%,-7,-18%
Cc1ccc(OCCN2CCN(c3ncnc4sc(C)c(C)c34)CC2)cc1,16,10%,-1%,-30%,33*,u
Cc1occc1C(=O)N1CCN(C(c2ccccc2)c2ccccc2)CC1,u,-13%,2%,5%,-6,u
CC/C(=N\Nc1ccccc1[N+](=O)[O-])c1ccc(O)cc1,-57*,32%,x,u,-12,u
CC(C)(C)c1ccc(NC(=O)COC(=O)c2ccccc2OCC(=O)Nc2ccc(Br)cc2)cc1,x,x,-3%,x,x,x
O=C(NCCc1ccc(Cl)cc1)c1ccc(CS(=O)Cc2cccc(Cl)c2)o1 (stereo not drawn),x,x,-4%,-10%,-22,u
CCN(CC)CCNC(=S)Nc1ccc(Cl)cc1,-51*,-12%,0%,0%,-11,u
Cc1cc2nc(C)c(Cc3ccccc3)c(=O)n2[nH]1,1,-10%,14µM*,-2%,1,-4%
Cc1ccc(NC(=O)C(C)Sc2nc(-c3ccccc3)c(C#N)c(=O)[nH]2)c(C)c1 (stereo not drawn),x,x,1%,18%,-9,-3%
Cc1noc(NS(=O)(=O)c2ccc(NC(=O)Nc3ccc(Cl)c(Cl)c3)cc2)c1C,-77*,-12%,0%,-13%,5,u
FC(F)(F)c1ccccc1/C=N/N1CCN(Cc2ccccc2)CC1,-66*,-2%,0%,-4%,-22,u
COc1ccc(-c2noc(CN(C(=O)C(C)Oc3ccc(C)cc3)C(C)C)n2)cc1 (stereo not drawn),x,x,0%,2%,3,u
Cc1ccc(OCCNCC(O)COc2ccccc2)cc1 (stereo not drawn),-83*,-2%,1%,18%,-15,u
Cc1cccc(CN2CCN(C3CN(C4CCCC4)S(=O)(=O)C3)CC2)c1 (stereo not drawn),u,-3%,-2%,1%,-11,-16%
C#CCN(C(=O)c1cc(COc2ccc(C)c(C)c2)on1)C1CCCCC1,1,9%,2%,-4%,9,10µM*
O=c1[nH]c(=O)n(C2C[C@H](O)[C@@H](CO)O2)cc1C(F)(F)F (stereo partly drawn),14,-2%,-1%,-13%,19,u
CN1CCN(Cc2ccc(-c3ccc(Cl)cc3)o2)CC1,-71*,-4%,-8%,-8%,-19,u
CCCCn1nc(NC(=O)CC(C)C)c2cc3cc(OC)ccc3nc21,-21,4%,-8%,41%,-4,-6%
CC(=O)NCC1CCCN(Cc2cn(-c3ccccc3)nc2-c2ccc3c(c2)OCO3)C1 (stereo not drawn),-10,-1%,1%,-3%[7.66 µM],-12,1%[7.66 µM]
CN(Cc1nc2ccccc2c(=O)[nH]1)Cc1nc2ccsc2c(=O)[nH]1,6,6%,x,13µM*,7,-18%
CCc1ccc(C(C)NC(=O)c2ccc3c(c2)OCO3)cc1 (stereo not drawn),-5,12%,-1%,-3%,1,11µM*
O=S(=O)(Nc1cccc2ccccc12)c1ccccc1F,-2,8%,x,6%,2,2%
CCN(C[C@H]1N[C@@](Cc2ccccc2)(C(=O)OC)[C@H]2C(=O)N(Cc3ccccc3)C(=O)[C@@H]12)S(=O)(=O)c1ccccc1,-72*,4%,0%,2%,-14,-23%
SMILES,D3 antag,GLP1R ag,ClpP mod,GLP1R cytotox,DRD3 agonist,GLP1R inv ag
COc1ccc(Cc2nc3c4cnn(-c5ccccc5Br)c4ncn3n2)cc1,x,x,-1%,-17%,9,7%
CCS(=O)(=O)c1nc(S(=O)(=O)c2ccc(C)cc2)c(N2CCCC2)s1,-15,11%,-2%,-2%,-8,29%
Cc1ccnc2c1ccc1ccccc12,0,-1%,-21%,5%,-1,10%
Cc1ccc2c(c1)[C@@H]1CN(C)CC[C@@H]1N2S(=O)(=O)c1ccc([N+](=O)[O-])cc1,-107*,1%,1%,-15%,-14,0%
C[C@H](O)[C@@H]1CN2CCc3c([nH]c4ccc(-c5ccc6c(c5)OCO6)cc34)[C@@H]2C[C@@H]1N(C)C(=O)Nc1cc(Cl)cc(Cl)c1,-25,-4%,-5%,u,-10,2.8µM*
COc1cc(OC)cc(C(=O)NCC(=O)Nc2ccc(-c3ccccc3)cc2)c1,-59*,44%,x,u,-24,u
CCOc1ccc(N=C(C)Nc2ccc(OCC)cc2)cc1,x,-4%,x,x,-8,x
COc1ccc(Cl)cc1CNC[C@H]1O[C@@H](n2ccc(N)nc2=O)[C@H](O)[C@@H]1O,5,-2%,0%,-10%,3,7%
Cc1cc(/C=C/c2ccnc3ccccc23)ccc1N,x,x,-3%,x,x,x
COc1ccc2cc3cc(C(=O)NCC4COc5ccccc5O4)oc3nc2c1 (stereo not drawn),2,-3%,35µM*,-7%,1,-23%
OCCN1CCN(CCC=C2c3ccccc3Sc3ccc(Cl)cc32)CC1,x,-5%[19.8 µM],x,x,x,x
CCc1ccc2oc(=O)cc(CN(C)Cc3ccccc3)c2c1,10,28%,16µM*,28%,2,u
CCCn1c2c(c(O)c(C(=O)Nc3ccc(OC)cc3)c1=O)CCCC2,22,-1%,28µM*,5%,1,4%
Cc1ccsc1C(=O)N1CCC1(C)C(=O)NCc1cccnc1 (stereo not drawn),0,0%,0%,6%,4,4%
Cc1nonc1OCCN1CCN(c2ccccc2[N+](=O)[O-])CC1,-58*,5%,x,5%,-9,u
CCSc1nc(-c2ccc(OC)cc2)n(-c2nc3ccccc3s2)n1,-16,1%,28µM*,6%,5,-5%
CC(C)NC(=O)C1(C)CSCC(=O)N1C1CCN(Cc2ccccc2)CC1 (stereo not drawn),-64*,x,-2%,-10%,-21,10%
Cc1ccc(Cl)cc1NC(=O)c1cc(CN2CCCC2)on1,x,x,-1%,2%,0,-4%
Cc1ccc(C)c(-n2nnc(-c3nc(-c4ccc(Cl)cc4)no3)c2N)c1,x,x,1%,5%,8,2%
